Bioassay records as filed in PubChem BioAssay.
BRCT inh green: inhibitors of human BRCA1 BRCT-phosphoprotein interaction (green fluorophore); P38398; BRCA1 BRCT-phosphopeptide binding, green fluorescence polarization; Potency, µM (highest dose often 76.9 µM), without a hit: at the top dose activity change, negative = inhibition, usual class: inhibitors; 75,000 tested, 0.05% active;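 further: potency means the concentration at half of the fitted maximal effect; plate controls were peptide without protein for full effect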
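Compounds were incubated for 12 min at room temperature with a complex of 100 nM fluorescein-tagged pBACH1 decapeptide and 250 nM His-tagged BRCT protein. Buffer was phosphate pH 7.3 with EDTA, DTT and Tween 20. Disruption of binding lowers the polarization signal.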
Pol III holo inh: DNA polymerase III holoenzyme inhibition | 71,000 tested, 0.25% active | reconstituted DNA polymerase III holoenzyme replication, biochemical | Potency, µM (top dose mostly 57.1 µM), for inactives: top-dose activity change, negative = inhibition; further: potency means the concentration at half of the fitted maximal effect; on the % scale 0 is the no-effect control and ±100 the full control effect
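Reconstituted *E. coli* holoenzyme (0.35 nM Pol III, 1 nM beta, 154 nM SSB, 2 nM primase) was preincubated with compound for 15 min at RT. Synthesis on 1.4 nM ssM13Gori ran 35 min, then was stopped with PicoGreen/EDTA and read as dsDNA fluorescence.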
BRCT PPI red: disrupts BRCA1 BRCT binding to phosphoprotein, red fluorophore readout; AID 892; Potency, µM (series often up to 76.9 µM), for the others: top-dose activity change, negative = inhibition, usual class: inhibitors; BRCT-phosphopeptide binding, red fluorescence polarization; 75,000 tested, 0.03% active; further: on the % scale 0 is the no-effect control and ±100 the full control effect
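Fluorescence polarization: 100 nM His-tagged BRCA1 BRCT with 100 nM TAMRA-labelled phospho-BACH1 decapeptide, phosphate buffer pH 7.3 with 150 mM NaCl, DTT, 0.01% Tween 20; 12 min RT. Binding inhibition seen as FP decrease.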
TsaE inh: YjeE (TsaE) inhibition, E. coli | purified YjeE enzyme, qHTS inhibition assay | P0AF67 | AID 605 | 71,000 tested, 0.05% active | Potency, µM
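Fluorescence polarization of a BODIPY Texas Red–ADP probe (2 uM) bound to purified YjeE (10 uM) was read after 15 min room-temperature incubation with compounds. Loss of polarization marks inhibitors; ADP serves as titrated control.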
HEK293 cAMP ctrl: raises cAMP in parental HEK293 cells, TSHR agonist counter-screen | parental HEK293 CNG cAMP sensor, membrane potential fluorescence | Potency, µM (top dose mostly 57.1 µM), inactives show at the top dose activation, hits mostly activators | 73,000 tested, 2.5% active | AID 938; further: potency means the concentration at half of the fitted maximal effect; % of control where 0% means no effect; nearly all actives have a fitted effect of over 55% in size
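Counterscreen for endogenous-receptor signalling: CNG-channel HEK 293 cells report cAMP rise by membrane depolarization. After 60 min dye equilibration with 100 uM RO 20-1724, compounds incubated 30 min before bottom-read fluorescence at 590 nm.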
TSHR ag: activates the human thyroid stimulating hormone receptor; HEK293-CNG-TSHR cells (CNG channel as cAMP sensor), membrane potential dye, cAMP; 73,000 tested, 0.48% active; Potency, µM (highest dose often 57.1 µM), without a hit: at the highest dose activation, most hits filed as activators; active means well fitted activation curve with a large enough effect in the main read-out, with a control signal flat, not every such curve was filed as active; inconclusive means small, poorly fitted or top-dose-only effect, or a change in a side signal; inactive means no such curve, though single readings can be large or run the other way; % of control where 0% means no effect;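 further: the control signal comes from parental cells without the receptor; potency means the concentration at half of the fitted maximal effect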
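HEK 293 cells stably expressing TSHR and a modified CNG channel, with CNG-only parental cells as counterscreen, were preloaded 60 min at room temperature with membrane potential dye containing 100 uM RO 20-1724. Compound exposure was 30 min, and depolarization was read as fluorescence at 590 nm.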
Active calls of the source: *; i = inactive; ? = inconclusive; . = no result shown; ! = not active in a repeat; [ ] = dose if it differs, or a comment. Sampled rows, rich in hits. Any-hit rate of the full collection: about 3.2%. Unless noted, the call rests on the fitted dose curve; in most records, active means well fitted curve in the direction sought with a large enough effect; inconclusive means small, poorly fitted or top-dose-only effect, or another doubt; inactive means no such curve, though single readings can be large; an effect the other way counts as inactive or inconclusive.

SMILES | BRCT inh green | Pol III holo inh | BRCT PPI red | TsaE inh | HEK293 cAMP ctrl | TSHR ag
O=C(c1cccc(F)c1)N1CCC2(CCCN(c3cccc(-c4ccccc4)c3)C2)CC1 | 22% | 0% | 2% | i | 1.3µM* | ?
c1ccc2c(c1)NC1(CCCCC1)n1c-2nc2ccccc21 | -1% | 0% | 0% | i | 2% | .
Cc1cc2c(nc1C)CCCCN2C[C@H](C)O/N=C\[C@@H](C)[C@H](OCc1ccccc1)C(C)C | 0%[15.4 µM] | . | 0%[15.4 µM] | . | 18%[11.4 µM] | 24%[11.4 µM]
COc1cccc(Cn2c(=O)c(C)nc3cnc(OCc4ccccc4)nc32)c1 | 0% | -10% | 0% | i | 16µM* | ?
Cc1ccc(Cl)cc1NC(=O)CC(O)(C(F)(F)F)C(F)(F)F | 0% | -4% | -1% | i | 6.3µM* | ?
CC1=C(C(=O)OCc2ccccc2)C(C2CC2)NC(=O)N1CCCCCC(=O)O (configuration not stated) | 1% | -2% | -1% | i | 20µM* | ?
C[C@H](Br)C(=O)Nc1ccc(C(=O)O)c(O)c1 | -2%[15.4 µM] | -10%[11.4 µM] | -2%[15.4 µM] | i | 9%[11.4 µM] | 11%[11.4 µM]
CCCC(NC(C)C(=O)N1C(C(=O)O)CC2CCCCC21)C(=O)OCC (configuration not stated) | -1%[3.08 µM] | . | 0% | . | . | .
Cc1cc(N2CCN(C(c3ccccc3)c3ccccc3)CC2)n2ncnc2n1 | 2% | 10% | 1% | i | ? | ?
CNC(=O)c1cc2c(cn1)[nH]c1ccccc12 | 3% | -10% | -1% | i | ? | ?
Cc1cc(C)n2nc(NCc3cccc(Br)c3)nc2n1 | 1% | 3% | -1% | i | 1% | 1µM*
O=C(NCC(=O)N(Cc1cccs1)C(C(=O)NC1CCCC1)c1ccncc1)c1ccco1 (configuration not stated) | 1% | -7% | -3% | i | 2% | -9%
N#CCSc1nnc2ccc3ccccc3n12 | -1% | -4% | 2% | i | -2% | 6%
CCCCn1c(SCC(=O)c2cc(OC)ccc2OC)nc2cc(S(N)(=O)=O)ccc21 | -3% | -5% | 1% | i | 25µM* | ?
CC1(C)CC(=O)C2=C(C1)NC(SCC(=O)Nc1ccccc1)=C(C#N)C2c1ccco1 (configuration not stated) | -1% | 6% | 0% | i | 16µM* | ?
Cc1noc(C)c1-c1nc(N(C)C)c2ccccc2n1 | 0% | -6% | 2% | i | 11% | 16%
CCN(CC)CC[n+]1ccc2c(C)c3[nH]c4ccc(O)cc4c3c(C)c2c1 | -3%[15.4 µM] | 1.3µM* | -4%[15.4 µM] | i | 7%[11.4 µM] | 19%[11.4 µM]
CN(C)c1nc(-c2ccc3c(c2)OCO3)nc2ccccc12 | 0% | -4% | 0% | i | 12% | 22%
COc1ccc2[nH]c(=O)c(C(c3nnnn3C(C)(C)C)N(Cc3ccco3)CC3CCCO3)cc2c1 (configuration not stated) | -4% | -9% | -1% | i | 16µM* | ?
Fc1ccccc1CSc1nnc(-c2cnccn2)n1Cc1ccco1 | 1% | -7% | 0% | i | 25µM* | ?
CCCCCCCCCCCC1=C(O)C(=O)C=C(O)C1=O | -6% | 6.3µM*! | -17% | i | 4% | 0%
O=C(CN1C(=O)NC2(CCCCCC2)C1=O)c1ccc2c(c1)OCCO2 | -1% | -1% | -2% | i | 10µM* | ?
Cc1ccccc1-n1nnnc1SCC(N)=O | 0% | 2% | 2% | i | 5% | -1%
O=C1NC(O)=NC1(c1ccccc1)c1ccccc1 | -2% | -3% | 1% | i | -3% | 7%
